Reference: PubChem BioAssay (EPA / NIEHS)
The source made the active and inactive calls. Rule for the calls: active = hit-call score of the fitted dose curve at least 0.9, where 1 is the maximum; inactive = score below 0.9.

The molecules below were run against X-box-binding protein 1 (Homo sapiens) (UniProt P17861) (assay: ATG_Xbp1_CIS: Attagene CIS-FACTORIAL HepG2 Assay for human X-box Binding Protein 1 (XBP1) (AID 2282972)). Conditions: HepG2 XBP1 cis-element reporter, Attagene multiplex; actives raise or lower the signal.
Experimental: ATG_CIS is a cell-based, multiplexed-readout assay that uses HepG2, a human liver cell line, with measurements taken at 24 hours after chemical dosing in a 24-well plate.ATG_Xbp1_CIS is one of 52 assay component(s) measured or calculated from the ATG_CIS assay. It is designed to make measurements of mRNA induction, a form of inducible reporter, as detected with fluorescence intensity signals by Reverse transcription polymerase chain reaction (RT-PCR) and Capillary electrophoresis technology.Data from the assay component ATG_Xbp1_CIS was analyzed into 1 assay endpoint. This assay endpoint, ATG_Xbp1_CIS, was analyzed with bidirectional fitting relative to DMSO as the negative control and baseline of activity. Using a type of inducible reporter, measures of mRNA for gain or loss-of-signal activity can be used to understand the reporter gene at the transcription factor-level as they relate to the gene XBP1. Furthermore, this assay endpoint can be referred to as a primary readout, because this assay has produced multiple assay endpoints where this one serves a reporter gene function. To generalize the intended target to other relatable targets, this assay endpoint is annotated to the dna binding intended target family, where the subfamily is basic leucine zipper.
Human liver HepG2 cells are transiently transfected with multiple reporter transcription units (MRTUs) in 6-well plates using FuGene 6 reagent (Roche; 3 ml FuGene/1 mg DNA). The MRTU constructs are regulated by a cis-regulating element (promoter). […] A major difference between the CIS and TRANS system is that in CIS activities of endogenous TFs are measured, whereas the TRANS assay evaluates changes in activities of exogenous, chimeric NR-Gal4 proteins. […] At the end of 24 hour incubation, total RNA was isolated using TriZol reagent (Invitrogen). The isolated RNA is then reverse-transcribed using oligo(dT) primer and Mo-MLV reverse transcriptase (Invitrogen) with DNAse I (Ambion) treatment for 30 min. The one-tenth of the produced cDNA was amplified by PCR using Taq DNA polymerase (Invitrogen) and two reporter sequence-specific primers. The PCR products were fluorescently labeled by primer extension with 6-arboxyfluorescein (6-FAM) 5'-labeled reporter sequence-specific primer (2 min at 95 C, 20 s at 68 C and 10 min at 72 C) and these products were digested with 5U of HpaI (New England Biolabs) for 2h at 37 C. The fragments were purified using Qiaquick PCR columns (Qiagen), analyzed on an ABI 3130xL genetic analyzer (Applied Biosystems) with peak positions identified by using a set of X-rhodamine (ROX)-labeled MapMarker1000 molecular weight standards (BioVentures). The raw capillary electrophoresis data was processed using Attagraph software (Attagene).

Sequence of X-box-binding protein 1 (Homo sapiens) (P17861 whole entry, looked up): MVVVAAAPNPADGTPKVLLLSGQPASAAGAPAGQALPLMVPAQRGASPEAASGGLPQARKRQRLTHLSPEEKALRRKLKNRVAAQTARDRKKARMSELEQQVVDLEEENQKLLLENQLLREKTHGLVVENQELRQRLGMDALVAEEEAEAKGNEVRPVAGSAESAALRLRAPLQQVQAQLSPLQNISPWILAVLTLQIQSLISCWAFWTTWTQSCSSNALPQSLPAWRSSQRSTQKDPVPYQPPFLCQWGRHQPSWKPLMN

| SMILES | outcome | AC50 |
| --- | --- | --- |
| CC(=O)Oc1c(C)c(C)c2c(c1C)CC[C@@](C)(CCC[C@H](C)CCC[C@H](C)CCCC(C)C)O2 | inactive | – |
| Cc1cc(O)c2c(c1)C(=O)c1cc(O)cc(O)c1C2=O | – | 9.89 µM (active) |
| C=C(C)C(=O)OCCN(C)C | inactive | – |
| COc1ccccc1NC(=O)CC(C)=O | inactive | – |
| c1ccc2c(c1)-c1ccc3ccc4cccc5cc-2c1c3c45 | inactive | – |
| CC(C)Cc1ccccc1 | inactive | – |
| NCCN1CCNCC1 | inactive | – |
| C1COCO1 | inactive | – |
| CCC(C)(C)c1cc(O)c(C(C)(C)CC)cc1O | – | 5.91 µM (active) |
| C1=COCCC1 | inactive | – |
| ClCCOCCOCCCl | inactive | – |
| C1CCCNCC1 | inactive | – |
| CCOCC(C)O (stereo not given) | inactive | – |
| CC(C)(CO)CO | inactive | – |
| O=Cc1ccccc1O | inactive | – |
| CCCCC1CCCCC(=O)O1 (stereo not given) | inactive | – |
| CC(O)COCC(C)O (stereo not given) | inactive | – |
| CC/C=C\CCCCO | inactive | – |
| CCOC(=O)CC1(C)OCC(C)O1 (stereo not given) | inactive | – |
| CCCCCCCCCOS(=O)(=O)O | inactive | – |

| SMILES | outcome | AC50 |
| --- | --- | --- |
| CCCCCCCOC(C)=O | inactive | – |
| O=C(O)c1cccc(Cl)n1 | inactive | – |
| O=[N+]([O-])c1cc(N(CCO)CCO)ccc1NCCO | inactive | – |
| S=c1[nH][nH]c(=S)s1 | inactive | – |
| CCC(C)(C)C1CCC(OC)CC1 (stereo not given) | inactive | – |
| Cc1cc(N)n(-c2ccccc2)n1 | inactive | – |
| COC(=O)C(C)Oc1ccc(Oc2ncc(C(F)(F)F)cc2Cl)cc1 (stereo not given) | inactive | – |
| NC(N)=NC(N)=NCCc1ccccc1 | inactive | – |
| [O-]/[N+](=N\O)c1ccccc1 | inactive | – |
| O=C(O)c1ccccc1O | inactive | – |
| CCCCCCCCOC(=O)c1ccc(O)cc1 | inactive | – |
| CCC(C)(CCCC(C)C)OC(C)=O (stereo not given) | inactive | – |
| CC(O)CNCC(C)O (stereo not given) | inactive | – |
| Nc1ccc(N)c([N+](=O)[O-])c1 | inactive | – |
| O=S1(=O)CC(Cl)(Cl)C(Cl)(Cl)C1 | inactive | – |
| CC(CCO)CC(C)(C)C (stereo not given) | inactive | – |
| CCOC(=O)C(=O)OCC | inactive | – |
| C[N+](C)(C)CCO | inactive | – |
| CC(C)N(c1ccccc1)C(C)C | inactive | – |
| CCCCCCCCCCCCN1CCOCC1 | – | 46.9 µM (active) |
